gsp antag = antagonists of gsp mutant (McCune-Albright syndrome); gsp-mutant cells, cAMP HTRF, 30 min; Potency, µM (top dose mostly 76.9 µM), inactives show at the highest dose activity change, negative = inhibition, usual class: inhibitors; 340,000 tested, 0.4% active; calls by dose curve; cell line not stated here;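 further: intracellular cAMP measured with PDE inhibitor Ro 20-1724 present during compound exposure; potency means the concentration at half of the fitted maximal effect; on the % scale 0 is the no-effect control and ±100 the full control effect; nearly all actives have a fitted effect of over 65% in size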
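HTRF cAMP measurement after 30 min RT detection following 30 min, 37C compound treatment alongside […] (added as 300 uM solution) in G418-selected cells seeded at 2000/well and grown 16–24 h.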
RXFP1 agonist = agonists of human relaxin receptor RXFP1 | HEK293T-RXFP1 cAMP TR-FRET, 30 min; response scale: percent of porcine relaxin response, buffer zero | Q9HBX9 | 370,000 tested, 0.3% active | Potency, µM (highest dose often 57.5 µM), inactives show at the top dose activation, hits mostly activators; active means well fitted activation curve with a large enough effect; inconclusive means small, poorly fitted or top-dose-only effect; further: potency means the concentration at half of the fitted maximal effect; on the % scale 0 is the no-effect control and ±100 the full control effect; nearly all actives have a fitted effect of over 60% in size
Target sequence (Q9HBX9 whole entry, looked up): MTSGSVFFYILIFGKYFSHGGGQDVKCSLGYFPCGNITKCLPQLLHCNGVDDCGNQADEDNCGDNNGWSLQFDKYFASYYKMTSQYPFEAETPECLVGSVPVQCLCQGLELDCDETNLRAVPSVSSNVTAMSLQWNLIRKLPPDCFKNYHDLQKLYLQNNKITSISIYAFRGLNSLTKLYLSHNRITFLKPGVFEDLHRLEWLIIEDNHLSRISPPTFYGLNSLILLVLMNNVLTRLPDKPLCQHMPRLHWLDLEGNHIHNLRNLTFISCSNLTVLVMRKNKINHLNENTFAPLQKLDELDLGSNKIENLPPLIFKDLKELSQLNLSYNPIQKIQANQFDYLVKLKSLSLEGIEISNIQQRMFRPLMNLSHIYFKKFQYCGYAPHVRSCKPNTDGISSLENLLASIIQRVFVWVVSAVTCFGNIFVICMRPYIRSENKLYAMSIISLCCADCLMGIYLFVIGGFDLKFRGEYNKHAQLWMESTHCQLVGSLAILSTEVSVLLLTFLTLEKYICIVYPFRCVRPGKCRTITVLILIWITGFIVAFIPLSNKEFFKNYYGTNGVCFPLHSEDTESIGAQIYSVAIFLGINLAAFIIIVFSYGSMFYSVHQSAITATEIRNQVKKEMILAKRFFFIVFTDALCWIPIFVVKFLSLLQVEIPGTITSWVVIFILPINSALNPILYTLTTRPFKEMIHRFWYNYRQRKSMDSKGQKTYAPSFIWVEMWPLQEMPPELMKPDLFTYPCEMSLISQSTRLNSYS
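Agonist response is measured as cAMP accumulation in an RXFP1-transfected HEK293T line under PDE4 inhibition. Values are scaled between buffer-only and 29 nM porcine relaxin, and EC50s come from standard Hill equation fits.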
gsp agonist = activates gsp, the McCune-Albright syndrome mutation | 340,000 tested, 0.13% active | gsp mutant cells, cAMP HTRF, 30 min | Potency, µM (top dose mostly 76.9 µM), for inactives: at the highest dose activation (cAMP increase), most hits filed as activators; active means well fitted activation curve with a large enough effect; inconclusive means small, poorly fitted or top-dose-only effect, or another doubt; inactive means no such curve, though single readings can be large or run the other way; cell line not stated here;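 further: phosphodiesterase inhibitor Ro 20-1724 added with compounds to block cAMP breakdown; potency means the concentration at half of the fitted maximal effect; nearly all actives have a fitted effect of over 60% in size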
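Cells in DMEM/10% FBS with G418 were pretreated with compounds in DMSO plus […] (300 uM stock) for 30 min at 37C. cAMP was measured by HTRF (cAMP-d2 plus anti-cAMP antibody-K) after 30 min at room temperature.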
RXFP1 antagonist = antagonists of human relaxin receptor RXFP1; HEK293-RXFP1, relaxin-stimulated cAMP HTRF, 30 min; active compounds read low; activity change, negative = inhibition, % at 57.5 µM; 350,000 tested, 0.59% active; AID 1259400;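 active means activity change of -60% or lower, but not beyond a set lower limit; inconclusive means change between -60% and -40%, or beyond the set limit; inactive means change above -40%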; further: on the % scale 0 is the no-effect control and ±100 the full control effect
Numbers without * were called inactive; [ ] = another dose, or the depositor's remark. A selection: hits, their analogues and other compounds. The true share with any hit is near 0.9%.

CCc1ccc(NC(=O)CCC(=O)c2ccc(C)cc2)cc1 was read as gsp antag -12%, RXFP1 agonist -3%, gsp agonist 33% and RXFP1 antagonist -7.
Screening C=CCc1cc(Cl)ccc1OCCNCCOC returned gsp antag 14%, RXFP1 agonist 3%, gsp agonist 10%[15.4 µM] and RXFP1 antagonist -81*.
Screening CC1=NOC(=O)/C1=C\c1ccc(-c2ccc(Br)cc2)o1 returned gsp antag -4%, RXFP1 agonist 19%, gsp agonist 4µM* and RXFP1 antagonist -25.
Screening CN1C/C(=C/c2ccncc2)C(=O)/C(=C/c2ccncc2)C1 returned gsp antag 11%, RXFP1 agonist 1%, gsp agonist inconclusive and RXFP1 antagonist -30.
`Cn1c(=O)cc(SCC(=O)NCCCN2CCOCC2)c2ccccc21` gave gsp antag -2%, RXFP1 agonist 12%, gsp agonist 22µM* and RXFP1 antagonist -1.
For O=C(C1=C(O)C(=O)N(CCN2CCOCC2)C1c1ccc(Cl)cc1)c1cc2ccccc2o1 (configuration not stated) the results were gsp antag 5%, RXFP1 agonist inconclusive, gsp agonist inconclusive and RXFP1 antagonist 10.
For Cc1ccc(SC(CC(=O)c2ccc(F)cc2)C(=O)O)cc1 (configuration not stated) the results were gsp antag -16%, RXFP1 agonist 5%, gsp agonist -8%[15.4 µM] and RXFP1 antagonist -8.
O=C(Nc1nc(-c2cc(F)ccc2F)cs1)c1cccc(N2C(=O)CCC2=O)c1 was read as gsp antag 40µM*, RXFP1 agonist -1%, gsp agonist -6% and RXFP1 antagonist -40.
For CCN(CCNC(=O)C1CCN(Cc2nc(-c3ccc(Cl)cc3)oc2C)CC1)c1ccccc1 the results were gsp antag 1%, RXFP1 agonist 1%, gsp agonist 1% and RXFP1 antagonist -62*.
`COc1cccc(CNC(=O)CCCn2nc(C)n3c(cc4sccc43)c2=O)c1` gave gsp antag -15%, RXFP1 agonist 18%, gsp agonist 1% and RXFP1 antagonist 3.
Screening COc1cc(C(=O)Nc2sc3c(c2C#N)CCN(C(C)=O)C3)cc(OC)c1OC returned gsp antag 0%, RXFP1 agonist 17% and gsp agonist 10µM*.
`COc1cccc2sc(N3CCN(C(=O)CS(=O)(=O)c4ccc(Cl)cc4)CC3)nc12` gave RXFP1 agonist 2% and RXFP1 antagonist -15.
Screening O=C(COc1ccccc1)NNc1c2ccccc2nc2ccccc12 returned gsp antag 40µM*, RXFP1 agonist 0%, gsp agonist -51% and RXFP1 antagonist -25.
CC(CC(C#N)(c1ccccc1)C(C)C)N(C)C (configuration not stated) was read as RXFP1 antagonist -5.
`C=CC(=O)N1C/C(=C/c2ccccc2)C(=O)/C(=C\c2ccccc2)C1` gave gsp antag -17%, gsp agonist 0% and RXFP1 antagonist -116*.
Screening CC(=O)c1ccc2c3c(cccc13)CC2 returned gsp antag -3%, RXFP1 agonist 1%, gsp agonist -54% and RXFP1 antagonist -7.
For O=C(O)c1ccccc1NN=Cc1ccccc1 the results were gsp antag 25µM*, gsp agonist 28% and RXFP1 antagonist inconclusive.
`Cc1cccc(-c2nc(CSCC(=O)N3CCN(c4ccccn4)CC3)c(C)o2)c1` gave gsp antag 32µM*, RXFP1 agonist -2%, gsp agonist -14% and RXFP1 antagonist -6.
Screening Cn1cccc1-c1cc(C(=O)N/N=C/c2cc(Br)ccc2O)[nH]n1 returned gsp antag inconclusive, RXFP1 agonist 28%, gsp agonist 30% and RXFP1 antagonist -61*.
CCOC(=O)C(=O)c1csc(NC=O)n1 was read as RXFP1 antagonist 10.
`COc1ccc(N2CCN(C(=O)CCCCCn3c(=S)[nH]c4ccc(N5CCOCC5)cc4c3=O)CC2)cc1` gave gsp agonist -20% and RXFP1 antagonist -98*.
c1ccc(CCNc2ncnc3ccccc23)cc1 was read as gsp antag -21%, RXFP1 agonist 3%, gsp agonist 31% and RXFP1 antagonist -4.

Screening data: PubChem BioAssay, National Center for Advancing Translational Sciences (NCATS)
